PubChem BioAssay AID2810 (NMMLSC, 2010)
Hit rate of the full screen: of about 1,200 compounds, about 65 (5%) were called active.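 The calls were made as follows: active = at either tested dose, response and 90th-percentile vesicle-stain brightness of CD8 cells under set limits and under 9% cells vesicle-bound; inactive = the rest.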 What follows is part of a selection rich in actives, with near analogues and random picks from the rest.

Test: modulators of CD8 T cell-vesicle binding, confirmation, cherry-picked primary hits, two concentrations (AID 2810);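 also: lower values mean blocking of vesicle binding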;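 as to percent response (vesicle binding): ratio of mean FL2 vesicle stain of CD8+ cells to that row's control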
Conditions: 2C CD8+ T cell-vesicle binding, flow cytometry; for double positive events: CD8+/vesicle+ events
[1] = at 15.4 µM, stronger effect = lower value

| Structure (SMILES) | double positive events (at 7.7 µM) [%] | double positive events [1] [%] | percent response (vesicle binding) [1] | percent response (vesicle binding) (response, at 7.7 µM) [%] |
| --- | --- | --- | --- | --- |
| C/C(=N\NC(=O)c1ccc(Br)o1)c1cc2c(cc1NC(=O)CCC(=O)O)OCO2 | 36.2 | 13.6 | 208% (inactive) | 305 |
| NC(=S)N/N=C/c1ccccc1OCCSc1ccc(Cl)cc1 | 7 | 28 | 262% (inactive) | 76.6 |
| CC1CCN(S(=O)(=O)c2csc(C(=O)Nc3ccccc3)c2)CC1 | 33.2 | 23.8 | 579% (inactive) | 415 |
| CC1=C/C(=C(\c2ccc(O)c(C)c2)c2ccccc2S(=O)(=O)O)C=CC1=O | 8.5 | 0.5 | 14.6% (active) | 142 |
| CN(C)S(=O)(=O)c1cccc(-n2sc3ccccc3c2=O)c1 | 4.4 | 2.1 | 52.8% (active) | 173 |
| CC(OC(=O)c1ccc2c(c1)C(=O)N(Cc1ccncc1)C2=O)C(=O)Nc1cccc(Cl)c1Cl (stereo unspecified) | 16.7 | 30.5 | 343% (inactive) | 266 |
| CN(C)S(=O)(=O)c1ccc(NC(=O)c2ccc([N+](=O)[O-])cc2)cc1 | 25.4 | 22.8 | 217% (inactive) | 312 |
| CCCCN(C(=O)COC(=O)c1ccc(C=O)cc1)c1c(N)n(CCC)c(=O)[nH]c1=O | 9.2 | 13.1 | 406% (inactive) | 335 |
| CCOC(=O)c1ccc(S(=O)(=O)N2CCN(C3CCCC3)CC2)cc1 | 11.3 | 23.3 | 294% (inactive) | 107 |
| Cc1cc([N+](=O)[O-])nn1CC(=O)Nc1nccs1 | 35 | 19.6 | 221% (inactive) | 201 |
| COc1ccc(NS(=O)(=O)c2cc(NC(=O)C3CC3)ccc2N2CCCCC2)cc1 | 9.3 | 3.4 | 36.1% (active) | 138 |
| O=C(O)CCc1ccc(S(=O)(=O)N2CCOCC2)cc1 | 20.5 | 28.7 | 274% (inactive) | 233 |
| COCC(C)NC(=O)CSc1nc2cc(S(=O)(=O)N3CCCCC3)ccc2o1 (stereo unspecified) | 13.5 | 13.6 | 131% (inactive) | 364 |
| CCCCNS(=O)(=O)c1ccc(OCC(=O)OC)cc1 | 14.8 | 20 | 106% (inactive) | 517 |
| Cc1cccc(C(=O)OCC(=O)Nc2c(C)n(C)n(-c3ccccc3)c2=O)c1 | 11 | 26.9 | 392% (inactive) | 320 |
| COc1ccc(C(=O)OCC(=O)NC(=O)NC2CCCC2)c(O)c1 | 13.7 | 9.4 | 148% (inactive) | 254 |
| CC1c2ccsc2CCN1C(=O)NC(=O)c1ccc(Cl)cc1 (stereo unspecified) | 20.6 | 18.4 | 185% (inactive) | 486 |
| Cn1nc(-c2ccccc2)c(CSc2ccccc2Cl)c1Cl | 14.2 | 30.1 | 241% (inactive) | 251 |
| CCC1(C)NC(=O)N(CC(=O)N2N=C(c3ccccc3)CC2c2ccc(OC)cc2)C1=O (stereo unspecified) | 9.6 | 30.9 | 413% (inactive) | 134 |
| CN(Cc1ccccc1)C(=O)c1ccc(NC(=O)Cc2cccc(NC(=O)C3CCCN(C(=O)C4CCC4)C3)c2)cc1 (stereo unspecified) | 7.8 | 4.3 | 54.8% (active) | 219 |

| Structure (SMILES) | double positive events (at 7.7 µM) [%] | double positive events [1] [%] | percent response (vesicle binding) [1] | percent response (vesicle binding) (response, at 7.7 µM) [%] |
| --- | --- | --- | --- | --- |
| c1ccc2c(c1)COC(CN1CCCCC1)OC2 | 12.3 | 10.2 | 418% (inactive) | 439 |
| CCn1cc(CNC(=O)c2ccc(Cl)c([N+](=O)[O-])c2)c(C)n1 | 18.4 | 8.4 | 244% (inactive) | 301 |
| Cc1ccc(C(=O)NCc2ccco2)o1 | 10.5 | 20.1 | 586% (inactive) | 368 |
| CCOc1ccc(-c2cn(-c3ccc(OC)cc3)c(SC)n2)cc1 | 11.4 | 13.4 | 155% (inactive) | 303 |
| CN(CC(=O)Nc1cccc(F)c1)C(=O)c1ccc(S(=O)(=O)N2CCCC2)cc1 | 28.6 | 10.5 | 176% (inactive) | 275 |
| O=C(Nc1ccccc1C(=O)OCC(=O)c1c[nH]c2ccccc12)c1ccco1 | 19.2 | 23.2 | 289% (inactive) | 174 |
| Nc1ccccc1C(=O)N/N=C1\C2CN3CCN(C2)CC1(c1ccccc1)C3 | 20 | 18.6 | 176% (inactive) | 839 |
| CCCc1cc(=O)[nH]c(SCC(=O)N2c3ccccc3CC2C)n1 (stereo unspecified) | 26.4 | 4.8 | 139% (inactive) | 285 |
| COc1ccc(NC(=O)Cc2ccc(C)c(C)c2)cc1S(=O)(=O)N1CCCCC1 | 37.7 | 10.7 | 257% (inactive) | 649 |
| O=C(N/N=C/c1c(O)n(Cc2ccco2)c(=O)[nH]c1=O)c1ccccc1 | 36.4 | 21.6 | 275% (inactive) | 418 |
| CC(C)C(=O)N1CCC2(CC1)Oc1ccc(Cl)cc1C(=O)C21CC(c2cccnc2)=NO1 (stereo unspecified) | 6.8 | 15 | 197% (inactive) | 109 |
| CCn1c(SCC(=O)NCC2CCCO2)nnc1-c1c[nH]c2ccccc12 (stereo unspecified) | 14.2 | 13.6 | 286% (inactive) | 430 |
| CN(CCCC(=O)N1CCN(c2ncccn2)CC1)S(=O)(=O)c1ccc(F)cc1 | 7 | 13.1 | 151% (inactive) | 122 |
| CS(=O)(=O)NCc1ccccc1Br | 31 | 2.7 | 34% (active) | 371 |
| CCOC(=O)N1CCN(C(=O)c2ccc(N3CCCC3=O)cc2)CC1 | 9.7 | 22.5 | 213% (inactive) | 150 |
| Cc1noc(C)c1COc1ccc(C(=O)NCc2cccs2)cc1 | 6.2 | 22.1 | 165% (inactive) | 120 |
| O=C(NC(=S)Nc1nc(-c2ccccc2)cs1)c1cccs1 | 16.9 | 1.5 | 48.9% (active) | 238 |
| O=C(CC1=NCCNC(c2ccccc2)C1)c1ccccc1O (stereo unspecified) | 6.2 | 1.7 | 65.1% (inactive) | 316 |
| CC(=O)c1ccc(Nc2cc(C)nc3nc(C)nn23)cc1 | 10.4 | 19.9 | 90.9% (inactive) | 189 |
